Source: PubChem (National Center for Advancing Translational Sciences (NCATS))
HCMV inh = qHTS Assay for inhibitors of the human cytomegalovirus (HCMV); HFF cells, HCMV-luciferase reporter, 72 h; stronger effect = lower value; activity change, negative = inhibition, % at 57.5 µM; 4.5% of 410,000 active; AID 1259415, 2018; in the data active means activity change below about -60%; inconclusive means no clear call, values can overlap the other calls; inactive means above about -39%
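After 16 h attachment at 37C, HFF cells received test compound and HCMV-luciferase (1 PFU/cell); reporter luminescence read 72 h later, data normalized against buffer-only and known inhibitor Salinomycin.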
Pf growth 96h = Primary qHTS for delayed death inhibitors of the malarial parasite plastid, 96 hour incubation; P. falciparum luciferase reporter growth, 96 h; Potency, µM (highest dose often 28.7 µM), usual class: inhibitors; 6.9% of 320,000 active; AID 504834, 2011
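Erythrocytes infected with luciferase-expressing P. falciparum were dispensed at 2% hematocrit and 0.05% parasitemia (final), then incubated with compounds 96 hours at 37 C in 5% CO2. Luminescence after detection reagent addition reported growth.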
Pf growth 48h = Primary qHTS for delayed death inhibitors of the malarial parasite plastid, 48 hour incubation; P. falciparum luciferase growth in erythrocytes, 48 h; Potency, µM (highest dose often 28.7 µM), hits mostly inhibitors; 5.9% of 310,000 active; AID 504832, 2011
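Erythrocytes infected with P. falciparum carrying an integrated firefly luciferase reporter (2% hematocrit, 0.1% parasitemia final) were exposed to compounds in RPMI 1640 with 0.5% Albumax at 37 C, 5% CO2. Growth inhibition was scored as reduced luminescence.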
Cycloheximide cs = Cycloheximide Counterscreen for Small Molecule Inhibitors of Shiga Toxin; AID 2314, 2010; 12% of 300,000 active; max response, %; cell reporter, cycloheximide protein synthesis inhibition counterscreen; in the data active means max response mostly above about 13%, no sharp cut-off; inactive means mostly below about 14%; further: read at 38.3 µM for the half of the compounds with a filed dose
HCV inh = qHTS Assay for Inhibitors of Hepatitis C Virus (HCV); Huh7.5.1 HCVcc-Cre infection, luciferase reporter, 44 h; Potency, µM (titrated, usually from 41.8 µM), most hits filed as inhibitors; 3.4% of 340,000 active
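Compounds are dispensed onto cells plated 4 h earlier at 1,000 per well, with HCVcc-Cre virus (about 0.5 moi) added next. Following 44 h of culture, luminescent signal is measured for 15 sec after 15 min with substrate at room temperature.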
Shiga inhibitor = A qHTS for Small Molecule Inhibitors of Shiga Toxin | Vero cells, Shiga toxin protein synthesis inhibition reporter | inhibition, % at 38.7 µM | 9.2% of 290,000 active | AID 2315, 2010; in the data active means inhibition mostly above about 28%, no sharp cut-off; inactive means mostly below about 43%
Numbers stand for hits; - = inactive; ? = inconclusive; . = not tested or not shown; [ ] = dose if it differs, or a comment. This is a sample that favours compounds with a hit; in the whole collection about 21% have one here. Unless noted, the call rests on the fitted dose curve; in most records, active means well fitted inhibition curve with a large enough effect; inconclusive means small, poorly fitted or top-dose-only effect, or another doubt; inactive means no such curve, though single readings can be large or run the other way.

SMILES	HCMV inh	Pf growth 96h	Pf growth 48h	Cycloheximide cs	HCV inh	Shiga inhibitor
CCOc1ccc(-c2csc(NNC3=NCCCCC3)n2)cc1	-	-	-	16.4	-	-
CC(C)=CCN1CCNC(=O)C1CC(=O)NCc1nc(C)c(C)s1 (stereo not drawn)	-	2.33µM	-	-	-	-
CCOC(=O)c1sc(NC(=O)c2ccccc2C(=O)O)c(C(=O)OCC)c1C	-	?	?	-	?	-
Nc1nonc1-c1nc2ccccc2n1CC(=O)NC1CCCC1	-	10µM	-	-	-	-
CCOC(=O)Cn1nnnc1C(C(C)C)N(Cc1cc2c(C)cc(C)cc2[nH]c1=O)C1CCCC1 (stereo not drawn)	-	-	6.6µM	-	-	-
CC(C)CCNC(=O)NC(=O)COC(=O)c1cc(S(=O)(=O)N2CCOCC2)ccc1N1CCCCC1	-	.	9.28µM	-	?	-
Cc1cccc(C)c1NC(=O)COc1ccccc1C(=O)Nc1ccc(Br)cn1	-65	?	-	-	-	-
COC(=O)c1cc(S(=O)(=O)NCc2cccs2)c[nH]1	-	11.7µM	-	-	-	-
COc1ccc(CNC(=O)c2cc3cc(C)ccc3n2C)cc1	-79	.	.	.	.	.
CC1(c2nnc(Cc3ccccc3)o2)CC(c2cccnc2)=NO1 (stereo not drawn)	-	.	.	.	-	.
O=[N+]([O-])c1ccc(Cl)cc1N1CCCCC1	-	-	-	-	-	-
CCOc1cc(/C=N/NC(=O)CSc2cccc3cccnc23)ccc1O	?	-	?	-	-	-
O=C(Nc1ccccc1)c1cccc(N2C(=O)C3C4CC(C(Br)C4Br)C3C2=O)c1 (stereo not drawn)	-	?	1.5µM	-	-	-
C#CCOCCOCCOCCNc1nc(N2CCOCC2)nc(N2CCN(C(=O)[C@H](CCC(=O)O)n3cc(C(N)[C@H](C)CC)nn3)CC2)n1 (stereo partly drawn)	-	-	-	-	-	-
COc1ccc(CNC(=O)C(OC(C)=O)c2ccccn2)cc1 (stereo not drawn)	-	14.7µM	-	-	-	-
COc1ccc(C)cc1NC(=O)CN1CCN(S(=O)(=O)c2ccc(Cl)cc2)CC1	?	?	12µM	-	?	-
CCOC(=O)CN(C(=O)COc1nc(-c2ccccc2)cc(C)c1C#N)c1ccc(C)cc1	-	5.9µM	13µM	-	-	-
CCN1CCN(c2cc(C)c3cc(NC(=O)/C=C/c4ccc(C)cc4)ccc3n2)CC1	-	.	.	.	.	.
COc1ccc(C(=O)N[C@H](C(=O)OCn2nnc3ccccc3c2=O)C(C)C)cc1	-	-	-	.	-	.
CC(=O)c1c(N2CCN(C)CC2)nc(=S)n(-c2cc(C)ccc2C)c1C	-	-	-[5.75 µM]	-	-	-
O=C(CCCN1C(=O)c2ccccc2C1=O)Nc1c2c(nc3c1CCC3)CCC2	-	0.47µM	?	-	-	-
CCOc1ccc(Nc2c(S(=O)(=O)c3ccc(C)cc3)cnc3cc(OC)c(OC)cc23)cc1	-	.	.	.	.	.
O=C(CSc1nnnn1-c1ccc(O)cc1)Nc1cccc(S(=O)(=O)N2CCCC2)c1	-73	.	?	-	?	-
Cc1ccc(C(C)NC(=O)/C(C#N)=C\c2c(C)[nH]c3ccccc23)cc1 (stereo not drawn)	-60.5	?	.	-	-	-
Cc1cc(NC(=O)/C=C/c2ccccc2Cl)no1	-	?	?	23.0	-	67.3
SMILES	HCMV inh	Pf growth 96h	Pf growth 48h	Cycloheximide cs	HCV inh	Shiga inhibitor
Cc1nc2ccc(S(=O)(=O)NC(CC(C)C)C(=O)NCc3ccc(Cl)cc3)cc2s1 (stereo not drawn)	-	.	.	.	.	.
Cc1ccc(NC(=O)c2sc3ccccc3c2Cl)cc1	-	.	.	.	.	.
CC/C(=N\Nc1nncc2ccccc12)c1ccc(F)cc1	-	-	-	47	-	71
CN(C)c1ccc(-c2nnc(-c3ccccc3F)o2)cc1	-	-	-	28	?	59
CC(C)[C@H](NC(=O)N1CCn2c1nc1ccccc12)C(=O)NC1CCCCC1	-	?	-	-	?	-
CN(C)CCNC(=O)c1ccc(-n2c(-c3ccccc3)cc3c2CCCC3)cc1	-92.3	.	.	.	.	.
COc1ccc(CSc2nnc(C)s2)cc1F	-	?	-	16	-	73
Cc1cccc(-c2nc(S(=O)(=O)c3ccc(F)cc3)c(N3CCN(c4ccccc4)CC3)o2)c1	-	.	.	.	.	.
